From the supplement of paper PMC12067926
Values without a mark were called inactive.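 The calls were made as follows: active = growth AUC significantly below the DMSO wells by Dunnett test; inactive = the rest.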

Tests used:
Assay in all cases: relative growth (AUC of 72 h growth curve relative to DMSO control, dAUC) (ratio); higher = more growth (less inhibition), active = hit call of the paper
Conditions in all cases: 20 µM
[1] = system: Prolinoborus 1 (Prolinoborus fasciculus)
In short: (§1)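 Isolates from Icelandic stream sediments and Silwood Park soil, along with whole sediment communities, were grown in Luria–Bertani medium to carrying capacity and diluted 1:100 into 96-well plates with each chemical at 20 µM (1% DMSO). A600 was measured hourly for 72 h, and values were averaged over three biological replicates. Relative growth (dAUC) is the spline-integrated growth-curve area over the mean of the DMSO controls.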

[2] = system: Pseudomonas 1 (Pseudomonas baetica)
In short: as §1

[3] = system: Pseudomonas 2 (Pseudomonas vancouverensis)
In short: as §1

[4] = system: Pseudomonas 3 (Pseudomonas mandelii)
In short: as §1

[5] = system: Pseudomonas 4 (Pseudomonas peli)
In short: as §1

[6] = system: Pseudomonas 5 (Pseudomonas baetica)
In short: as §1

[7] = system: Pseudomonas 6 (Pseudomonas sp.)
In short: as §1

[8] = system: Rhizobium 1 (Rhizobium herbae)
In short: as §1

[9] = system: Serratia 1 (Serratia sp. 2015-2462-01)
In short: as §1

[10] = system: Sphingomonas 2 (Sphingomonas sp.)
In short: as §1

| SMILES | relative growth [1] | relative growth [2] | relative growth [3] | relative growth [4] | relative growth [5] | relative growth [6] | relative growth [7] | relative growth [8] | relative growth [9] | relative growth [10] |
| --- | --- | --- | --- | --- | --- | --- | --- | --- | --- | --- |
| CCCC1COC(Cn2cncn2)(c2ccc(Cl)cc2Cl)O1 (stereo not given) | 0.954 | 1.08 | 0.967 | 1 | 0.914 | 0.987 | 1.02 | 0.931 | 0.944 | 1.11 |
| COc1cc(C)c(C(=O)c2c(OC)ccc(Br)c2C)c(OC)c1OC | 1.01 | 0.978 | 1.01 | 1 | 1.02 | 0.991 | 0.939 | 0.937 | 1.02 | 1.04 |
| CC(C1CC1)C(O)(Cn1cncn1)c1ccc(Cl)cc1 (stereo not given) | 0.901 | 0.624 (active) | 0.955 | 0.971 | 0.991 | 0.986 | 1.03 | 0.947 | 1 | 1.13 |
| COc1cccc(C(=O)NN(C(=O)c2cc(C)cc(C)c2)C(C)(C)C)c1C | 0.981 | 1.04 | 1.01 | 1.04 | 0.987 | 1.05 | 1.12 | 0.96 | 0.934 | 0.977 |
| N#Cc1cc(Br)c(O)c(Br)c1 | 0.996 | 1.06 | 1.02 | 1.09 | 0.964 | 1.05 | 1.12 | 0.751 | 0.998 | 1.06 |
| CC(Oc1ccc(Oc2ncc(C(F)(F)F)cc2Cl)cc1)C(=O)O (stereo not given) | 0.983 | 1.1 | 1.04 | 1.05 | 1 | 1.03 | 1.17 | 1.11 | 0.972 | 1.08 |
| C[C@@H]1[C@@H](c2ccc(Cl)cc2)SC(=O)N1C(=O)NC1CCCCC1 | 0.994 | 0.933 | 0.976 | 1.02 | 1 | 1.05 | 1.13 | 0.964 | 1 | 0.987 |
| CC1(C)CON(Cc2ccccc2Cl)C1=O | 0.954 | 1.01 | 0.981 | 1.06 | 0.975 | 1.06 | 1.13 | 0.983 | 0.94 | 1.15 |
| N#CC(CCc1ccc(Cl)cc1)(Cn1cncn1)c1ccccc1 (stereo not given) | 0.902 | 0.999 | 0.921 | 0.992 | 0.934 | 0.932 | 0.909 | 0.947 | 0.921 | 1.08 |
| CCOC(=O)OC1=C(c2cc(C)ccc2C)C(=O)N[C@]12CC[C@@H](OC)CC2 | 1 | 1.11 | 0.998 | 1.02 | 1.02 | 0.981 | 1.09 | 0.952 | 0.987 | 1.04 |
| CC(C)(C)[C@@H](O)[C@H](Oc1ccc(Cl)cc1)n1cncn1 | 1.02 | 0.598 (active) | 0.991 | 0.991 | 0.989 | 0.963 | 0.953 | 1.05 | 1.02 | 1.08 |
| CCCCN(CCCC)SN(C)C(=O)Oc1cccc2c1OC(C)(C)C2 | 0.949 | 0.618 (active) | 1.03 | 1.07 | 1.01 | 1.03 | 1.18 | 0.946 | 0.977 | 0.798 |
| O=C(NC(=O)c1c(F)cccc1F)Nc1ccc(OC(F)(F)C(F)OC(F)(F)F)c(Cl)c1 (stereo not given) | 0.988 | 1.02 | 1.01 | 0.99 | 0.961 | 0.966 | 0.98 | 0.952 | 0.995 | 1.11 |
| O=C(O)c1nc(Cl)ccc1Cl | 0.949 | 1 | 0.984 | 1 | 0.969 | 0.971 | 1.03 | 1.05 | 0.977 | 0.931 |
| C/C(=N\C#N)N(C)Cc1ccc(Cl)nc1 | 0.963 | 0.967 | 1 | 0.987 | 0.991 | 1.03 | 0.981 | 1.11 | 0.976 | 1.03 |
| CCNC(=O)NC(=O)/C(C#N)=N/OC | 0.954 | 0.924 | 0.96 | 0.993 | 0.981 | 0.986 | 1.03 | 1.06 | 1 | 0.919 |
| Fc1ccc([C@]2(Cn3cncn3)O[C@H]2c2ccccc2Cl)cc1 (racemic) | 0.982 | 0.942 | 0.973 | 1.04 | 0.967 | 0.992 | 1.07 | 1.08 | 0.972 | 1.01 |
| CN(C)C(CSS(=O)(=O)O)CSS(=O)(=O)O | 0.961 | 1.14 | 0.994 | 1.08 | 0.978 | 1.04 | 1.1 | 0.931 | 0.953 | 0.893 |
| COc1ccc(-c2ccccc2)cc1NNC(=O)OC(C)C | 0.918 | 1.14 | 0.964 | 1.05 | 0.951 | 1.08 | 1.17 | 0.865 | 0.932 | 0.92 |
| Nc1c(Cl)c(F)nc(OCC(=O)O)c1Cl | 1 | 0.977 | 1 | 0.978 | 1.04 | 0.947 | 0.889 | 0.958 | 0.996 | 1.11 |
| CC(C)OC(=O)Nc1cccc(Cl)c1 | 0.976 | 0.905 | 0.958 | 1.04 | 0.981 | 0.991 | 0.921 | 0.876 | 0.974 | 0.926 |
| Cc1nnc(-c2ccccc2)c(=O)n1N | 0.97 | 1.08 | 0.997 | 1.03 | 0.954 | 0.987 | 1.1 | 1.07 | 0.966 | 1 |
| CON(C)C(=O)Nc1ccc(Cl)c(Cl)c1 | 0.886 | 0.986 | 0.949 | 0.991 | 0.982 | 0.984 | 1.02 | 0.869 | 0.978 | 1.02 |
| C[N+]1(C)CCCCC1 | 0.974 | 0.972 | 0.981 | 1.02 | 1.05 | 1.04 | 1.03 | 1.02 | 1.03 | 0.999 |
| Cc1cc(C2CC2)nc(Nc2ccccc2)n1 | 1.03 | 1.11 | 1 | 1.03 | 0.976 | 0.991 | 0.966 | 1.06 | 0.969 | 0.951 |
| Cc1c(COC(=O)[C@@H]2[C@H](/C=C(\Cl)C(F)(F)F)C2(C)C)cccc1-c1ccccc1 (racemic) | 0.977 | 0.975 | 0.983 | 0.977 | 0.995 | 1.01 | 0.949 | 0.893 | 1.01 | 1.07 |
| CCCCOC(=O)[C@H](C)Oc1ccc(Oc2ccc(C#N)cc2F)cc1 | 1.02 | 0.985 | 1.08 | 1.07 | 0.967 | 1.06 | 1.17 | 1.07 | 1 | 1.1 |
| CNC(=O)c1cc(C#N)cc(C)c1NC(=O)c1cc(Br)nn1-c1ncccc1Cl | 0.944 | 0.962 | 0.986 | 1.01 | 0.976 | 1.06 | 1.06 | 0.961 | 0.982 | 1.05 |
| COc1cc(OC)nc(NC(=O)NS(=O)(=O)c2ncccc2C(=O)N(C)C)n1 | 0.999 | 0.988 | 1 | 1.01 | 0.993 | 0.996 | 0.943 | 0.992 | 1 | 1 |
